Each structure is given as a SMILES string. The campaign covered roughly 370,000 compounds. About 3,800 (1%) were called active. For the sample, actives were picked, then their nearest neighbours and some compounds at random. A number with no mark means an inactive call. No stated cut-off is given here; in the data, active means activation above about 7.8%; inactive means the rest.

A short description of the experiment: SMARCA2 (BRM) function activators, primary screen, cell-based, luminescence, high throughput (AID 652017).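 Further: 0% = vehicle wells and 100% = reference activator wells.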 As to conditions: MG213 cells, MMTV-luciferase reporter, dexamethasone, overnight; at 9.1 µM; active compounds read high. (In general: Reporter assays use an easily measured gene product as a stand-in for the process of interest.)
With `COc1ccc2c(c1)NP(=S)(c1ccccc1)N2` (stereo not given), the activation was 0.4%.

As for `O=C1CC(=O)N(Cc2ccccc2)C(=O)N1CCCCCCN1C(=O)CC(=O)N(Cc2ccccc2)C1=O`, the activation is 1.8%.

Regarding `Cc1cc(C)c2c(c1)NP(=S)(c1ccccc1)N2` (stereo not given), the activation is 9.88% (active).

With `O=C(N/N=C/c1c(O)n(C2CC2)c(=S)[nH]c1=O)c1ccccc1Cl`, the activation is 1.16%.

Turning to `O=C(N/N=C/c1c(O)n(Cc2ccccc2)c(=O)[nH]c1=O)c1ccccc1`, the activation is 8.1% (active).

On to `O=C(N/N=C/c1c(O)n(C2CC2)c(=S)[nH]c1=O)c1ccccc1`, for which the activation is 5.22%.

Consider `COc1cccc(C(=O)N2C[C@H]3C[C@@H](C2)c2cccc(=O)n2C3)c1`, for which the activation is 0.48%.

`Cc1ccccc1CCC[C@@H](CC1CCCCC1)CN(C)C(=O)Oc1ccccc1`: the activation was 0.55%.

As for `COP(=O)(Sc1ccccc1)C(Cc1ccccc1)NC(=O)OCc1ccccc1` (stereo not given), the activation was 0.4%.

For `NCC(O)c1ccc(O)cc1` (stereo not given), the activation is -0.14%.
